Laboratory results taken from PubChem BioAssay (Tox21).
Results filed as inconclusive are left out. The source made the active and inactive calls. Unless noted, calls follow the shape of the dose curve; as a rule, active = well fitted curve in the direction sought with a large enough effect in the repeat runs; inconclusive = weak or mixed curves; inactive = no such curve, though single readings can be large; an effect the other way counts as inactive or inconclusive.

Experiments:
[1] = qHTS assay to identify small molecule antagonists of the thyroid receptor (TR) signaling pathway - cell viability counter screen (AID 743064); also: nearly all actives have a fitted effect of over 50% in size
Procedure, shortened: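 GH3.TRE-Luc rat pituitary cells carrying a TRE-luciferase reporter were treated with compound plus 1 nM T3 (final) for 23.5 h at 37 °C. Viability was then read in the same wells by CellTiter-Fluor fluorescence after a further 30 min.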

[2] = qHTS assay to identify small molecule antagonists of the thyroid receptor (TR) signaling pathway (AID 743065); also: series mostly up to about 70 µM; nearly all actives have a fitted effect of over 55% in size
Procedure, shortened: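 GH3.TRE-Luc rat pituitary cells (two TREs driving luciferase) were dosed with compound, then stimulated with 1 nM T3 (final) for 23.5 h at 37 C. ONE-Glo luminescence was the read-out, with CellTiter-Fluor fluorescence as the cytotoxicity counter-screen.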

[3] = test system: thyroid hormone receptor (rat, GH3 cells); assay: qHTS assay to identify small molecule agonists of the thyroid receptor (TR) signaling pathway (AID 743066; calls by dose curve)
[4] = molecular target: Estrogen receptor (Homo sapiens) (UniProt P03372); assay: qHTS assay to identify small molecule antagonists of the estrogen receptor alpha (ER-alpha) signaling pathway (AID 743069; active = well fitted curve in the direction sought with a large enough effect in the signal ratio in the repeat runs, not every such curve was filed as active; the % refers to the signal ratio)
Procedure, shortened: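 HEK293 ER-alpha-UAS-bla GripTite cells, held overnight in 2% charcoal-stripped FBS, 5,000 cells/well, preincubated 4 h, then compound plus 17beta-estradiol for 18 h at 37C. Beta-lactamase read by LiveBLAzer B/G FRET substrate, 2 h at room temperature.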

[5] = qHTS assay to identify small molecule antagonists of the estrogen receptor alpha (ER-alpha) signaling pathway - cell viability counter screen (AID 743074; calls by dose curve;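 also: HEK293 cells carrying ER-alpha-UAS-bla reporter stimulated with 17beta-estradiol; nearly all actives have a fitted effect of over 45% in size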)
[6] = molecular target: Estrogen receptor (Homo sapiens) (UniProt P03372); assay: qHTS assay to identify small molecule agonists of the estrogen receptor alpha (ER-alpha) signaling pathway (AID 743075; calls by dose curve)
[7] = molecular target: Estrogen receptor (Homo sapiens) (UniProt P03372); assay: qHTS assay to identify small molecule agonists of the estrogen receptor alpha (ER-alpha) signaling pathway using the BG1 cell line (AID 743079); also: nearly all actives have a fitted effect of over 20% in size; also: potency is read from the fitted curve at half-maximal effect
[8] = qHTS assay to identify small molecule antagonists of the estrogen receptor alpha (ER-alpha) signaling pathway using the BG1 cell line (AID 743080; calls by dose curve;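 also: BG1 cells stimulated with 17beta-estradiol alongside compound; series mostly up to about 70 µM; nearly all actives have a fitted effect of over 25% in size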)
Procedure, shortened: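 Luminescence from a 4×ERE-luciferase reporter in BG1-Luc-4E2 cells served as read-out. Cells, pre-cultured 5 days in stripped-serum phenol-red-free medium, were exposed to compound with 17beta-estradiol co-stimulation for 21.5 h at 37 C.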

[9] = qHTS assay to identify small molecule antagonists of the estrogen receptor alpha (ER-alpha) signaling pathway using the BG1 cell line - cell viability counter screen (AID 743081);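 also: compound given together with 17beta-estradiol as the ER stimulus; series mostly up to about 70 µM; nearly all actives have a fitted effect of over 45% in size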
Aromatase (Homo sapiens) = Aromatase (Homo sapiens) (UniProt P11511); assay: qHTS assay to identify aromatase inhibitors (AID 743083); also: series mostly up to about 70 µM; nearly all actives have a fitted effect of over 55% in size
[10] = qHTS assay to identify aromatase inhibitors - cell viability counter screen (AID 743084);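 also: cells stimulated with testosterone during compound exposure; nearly all actives have a fitted effect of over 55% in size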
[11] = molecular target: Aryl hydrocarbon receptor (Homo sapiens) (UniProt P35869); assay: qHTS assay to identify small molecule that activate the aryl hydrocarbon receptor (AhR) signaling pathway (AID 743085);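 also: HG2L7.5c1 human HepG2 liver cells with stably integrated DRE-driven firefly reporter; series mostly up to about 70 µM; nearly all actives have a fitted effect of over 15% in size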
Procedure, shortened: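 HepG2 cells (HG2L7.5c1) stably carrying a firefly luciferase reporter driven by 20 dioxin responsive elements were exposed to compound for 24 h at 37C after a 5 h settling period; luminescence rise (ONE-Glo) indicated activation.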

[12] = qHTS assay to identify small molecule that activate the aryl hydrocarbon receptor (AhR) signaling pathway - cell viability counter screen (AID 743086);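 also: HepG2 liver cells carrying the AhR DRE luciferase reporter; series mostly up to about 70 µM; nearly all actives have a fitted effect of over 45% in size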
Procedure, shortened: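 HepG2-AhR-luc (HG2L7.5c1) cells, 4000/well, treated 24 h at 37 C with compound; viability measured as CellTiter-Fluor fluorescence after 30 min in the same wells as the luciferase read.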

[13] = molecular target: Peroxisome proliferator-activated receptor gamma (Homo sapiens) (UniProt P37231); assay: qHTS assay to identify small molecule agonists of the peroxisome proliferator-activated receptor gamma (PPARg) signaling pathway (AID 743094; active = well fitted activation curve with a large enough effect in the signal ratio in the repeat runs, not every such curve was filed as active; the % refers to the signal ratio)
Procedure, shortened: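 Compounds dissolved in DMSO were added to PPARg UAS-bla HEK293H cells for 17 h at 37C, and reporter expression was quantified by fluorescence intensity after 1 h with LiveBLAzer B/G FRET substrate.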

[14] = molecular target: Peroxisome proliferator-activated receptor gamma (Homo sapiens) (UniProt P37231); assay: qHTS assay to identify small molecule antagonists of the peroxisome proliferator-activated receptor gamma (PPARg) signaling pathway (AID 743191; calls by dose curve; also: series mostly up to about 63 µM; nearly all actives have a fitted effect of over 30% in size)
Procedure, shortened: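 GeneBLAzer PPARg UAS-bla HEK293H cells, 5 h post-plating, exposed to compounds 17 h at 37C. LiveBLAzer B/G FRET substrate added for 1 h at room temperature; beta-lactamase reporter read by fluorescence intensity.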

[15] = qHTS assay to identify small molecule antagonists of the peroxisome proliferator-activated receptor gamma (PPARg) signaling pathway - cell viability counter screen (AID 743194); also: nearly all actives have a fitted effect of over 55% in size
Procedure, shortened: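 Cytotoxicity counter screen in PPARg-bla HEK293H cells, same wells as reporter assay. Compounds plus 50 nM rosiglitazone (final) for 17 h at 37 C, then viability read by CellTiter-Glo luminescence.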

[16] = qHTS assay for small molecule agonists of the antioxidant response element (ARE) signaling pathway (AID 743202; active = well fitted activation curve with a large enough effect in the signal ratio in the repeat runs, not every such curve was filed as active; the % refers to the signal ratio)
Procedure, shortened: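 ARE-bla HepG2 cells (beta-lactamase reporter under the antioxidant response element), plated 5 hours, then exposed to compounds 16 hours at 37 C. LiveBLAzer B/G FRET substrate added for 2 hours at room temperature; fluorescence intensity read.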

[17] = qHTS assay for small molecule agonists of the antioxidant response element (ARE) signaling pathway - cell viability counter screen (AID 743203; calls by dose curve; also: nearly all actives have a fitted effect of over 55% in size)
Procedure, shortened: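 Following 16 hrs of compound treatment at 37C, HepG2 cells with an ARE-controlled beta-lactamase gene were lysed with CellTiter-Glo. Luminescence was read after 30 min at room temperature.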

[18] = qHTS assay for small molecule activators of the heat shock response signaling pathway (AID 743210; active = well fitted activation curve with a large enough effect in the signal ratio in the repeat runs, with a control signal flat, not every such curve was filed as active; the % refers to the signal ratio; also: series mostly up to about 63 µM)
Procedure, shortened: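 HSE-bla HeLa cells (beta-lactamase reporter under heat shock response elements), plated overnight, then exposed to compounds 5 h at 37 C; LiveBLAzer B/G FRET substrate added, 2.5 h at room temperature, fluorescence intensity read.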

[19] = qHTS assay for small molecule activators of the heat shock response signaling pathway - cell viability counter screen (AID 743209); also: nearly all actives have a fitted effect of over 50% in size
Procedure, shortened: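 Readout: CellTiter-Glo luminescence, 30 min at room temperature. System: HSE-bla HeLa cells, 1500/well, plated overnight. Treatment: compounds in DMSO, 5 h at 37 C.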
% is scaled to controls: 0 for no effect and ±100 for the full control effect.

Estrogen receptor (Homo sapiens), sequence (P03372 whole entry, looked up): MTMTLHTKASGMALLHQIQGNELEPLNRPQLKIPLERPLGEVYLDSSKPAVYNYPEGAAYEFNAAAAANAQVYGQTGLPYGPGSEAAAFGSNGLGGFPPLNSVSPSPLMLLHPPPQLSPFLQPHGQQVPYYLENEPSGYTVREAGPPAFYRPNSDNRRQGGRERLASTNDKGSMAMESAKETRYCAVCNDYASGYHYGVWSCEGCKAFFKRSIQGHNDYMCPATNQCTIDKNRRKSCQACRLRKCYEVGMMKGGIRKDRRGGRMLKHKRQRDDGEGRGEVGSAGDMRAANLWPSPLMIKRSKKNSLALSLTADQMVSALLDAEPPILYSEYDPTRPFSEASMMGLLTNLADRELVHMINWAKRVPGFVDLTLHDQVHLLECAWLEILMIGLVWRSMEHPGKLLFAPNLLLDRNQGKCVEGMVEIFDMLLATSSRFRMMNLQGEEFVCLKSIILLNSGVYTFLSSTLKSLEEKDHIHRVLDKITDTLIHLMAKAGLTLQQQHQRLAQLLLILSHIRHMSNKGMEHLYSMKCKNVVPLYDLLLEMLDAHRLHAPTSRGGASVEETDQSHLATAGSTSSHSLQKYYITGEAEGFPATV
Aryl hydrocarbon receptor (Homo sapiens), sequence (P35869 whole entry, looked up): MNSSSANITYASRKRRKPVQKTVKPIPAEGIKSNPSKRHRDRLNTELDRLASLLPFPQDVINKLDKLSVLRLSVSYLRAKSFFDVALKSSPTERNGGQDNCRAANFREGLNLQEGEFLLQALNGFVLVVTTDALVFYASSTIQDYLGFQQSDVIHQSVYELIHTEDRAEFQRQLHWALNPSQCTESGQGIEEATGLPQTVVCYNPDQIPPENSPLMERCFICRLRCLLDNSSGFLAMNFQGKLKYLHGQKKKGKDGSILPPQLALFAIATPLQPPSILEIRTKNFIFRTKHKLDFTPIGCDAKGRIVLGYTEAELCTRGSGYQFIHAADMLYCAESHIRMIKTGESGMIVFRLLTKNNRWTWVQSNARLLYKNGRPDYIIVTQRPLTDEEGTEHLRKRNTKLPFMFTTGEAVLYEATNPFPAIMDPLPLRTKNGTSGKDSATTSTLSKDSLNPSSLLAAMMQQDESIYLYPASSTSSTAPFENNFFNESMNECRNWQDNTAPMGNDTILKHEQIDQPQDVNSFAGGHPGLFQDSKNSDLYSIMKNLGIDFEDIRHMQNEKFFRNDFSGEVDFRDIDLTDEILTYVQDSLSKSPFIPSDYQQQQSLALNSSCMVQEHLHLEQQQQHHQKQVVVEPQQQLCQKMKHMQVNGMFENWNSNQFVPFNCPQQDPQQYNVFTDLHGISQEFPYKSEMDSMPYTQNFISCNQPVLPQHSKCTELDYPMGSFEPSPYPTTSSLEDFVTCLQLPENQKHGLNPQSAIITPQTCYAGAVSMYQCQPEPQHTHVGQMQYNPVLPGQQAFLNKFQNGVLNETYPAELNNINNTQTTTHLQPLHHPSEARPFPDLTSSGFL
Peroxisome proliferator-activated receptor gamma (Homo sapiens), sequence (P37231 whole entry, looked up): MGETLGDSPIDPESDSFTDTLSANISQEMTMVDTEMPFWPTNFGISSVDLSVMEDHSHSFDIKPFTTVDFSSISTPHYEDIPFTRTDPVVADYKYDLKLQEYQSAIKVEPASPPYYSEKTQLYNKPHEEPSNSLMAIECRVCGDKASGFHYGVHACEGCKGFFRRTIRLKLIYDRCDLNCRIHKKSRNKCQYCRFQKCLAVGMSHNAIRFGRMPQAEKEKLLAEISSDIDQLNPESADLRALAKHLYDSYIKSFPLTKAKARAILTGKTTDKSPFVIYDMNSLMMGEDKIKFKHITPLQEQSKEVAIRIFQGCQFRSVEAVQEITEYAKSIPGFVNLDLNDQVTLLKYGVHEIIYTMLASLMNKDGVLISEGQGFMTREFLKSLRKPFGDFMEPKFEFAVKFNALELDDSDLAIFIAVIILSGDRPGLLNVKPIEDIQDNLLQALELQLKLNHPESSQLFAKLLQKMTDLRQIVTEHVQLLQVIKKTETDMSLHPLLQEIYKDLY
Aromatase (Homo sapiens), sequence (P11511 whole entry, looked up): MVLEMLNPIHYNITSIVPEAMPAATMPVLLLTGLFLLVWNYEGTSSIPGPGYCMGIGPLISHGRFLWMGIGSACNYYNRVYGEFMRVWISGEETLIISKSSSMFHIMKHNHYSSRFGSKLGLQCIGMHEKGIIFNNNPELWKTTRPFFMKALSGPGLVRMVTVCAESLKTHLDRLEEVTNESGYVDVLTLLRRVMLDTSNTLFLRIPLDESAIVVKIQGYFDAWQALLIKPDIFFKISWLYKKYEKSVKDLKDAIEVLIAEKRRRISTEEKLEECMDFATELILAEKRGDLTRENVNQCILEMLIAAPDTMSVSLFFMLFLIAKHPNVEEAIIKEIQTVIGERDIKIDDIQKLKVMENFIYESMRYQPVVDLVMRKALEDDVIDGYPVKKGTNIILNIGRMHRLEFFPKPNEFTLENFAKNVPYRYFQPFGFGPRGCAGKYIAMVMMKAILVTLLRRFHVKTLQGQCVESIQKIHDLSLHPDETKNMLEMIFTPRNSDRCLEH

CC(CC=O)CCCC(C)(C)O (stereo not drawn)
inactive: Potency [1] | Potency [2] | outcome [3] | outcome [4] | outcome [5] | outcome [6] | Potency [7] | Potency [8] | outcome [9] | Potency (Aromatase (Homo sapiens)) | Potency [10] | Potency [11] | Potency [12] | outcome [13] | Potency [14] | outcome [15] | Potency [16] | outcome [17] | outcome [18]

O=C(O)Cc1ccc(Cl)cc1Cl
inactive: Potency [1] | Potency [2] | outcome [3] | outcome [4] | outcome [5] | outcome [6] | Potency [7] | Potency [8] | outcome [9] | Potency (Aromatase (Homo sapiens)) | Potency [10] | Potency [11] | outcome [13] | Potency [14] | outcome [15] | Potency [16] | outcome [17] | outcome [19]

Cc1cc(C(C)(C)C)c(O)c(C)c1CC1=NCCN1
inactive: Potency [1] | Potency [2] | outcome [3] | outcome [4] | outcome [5] | outcome [6] | Potency [7] | Potency [8] | outcome [9] | Potency (Aromatase (Homo sapiens)) | Potency [10] | Potency [11] | Potency [12] | outcome [13] | Potency [14] | outcome [15] | outcome [17] | outcome [18]

CC(=O)NCc1c(I)c(NC(C)=O)c(I)c(C(=O)O)c1I
active: Potency [7] 13.3 µM
inactive: Potency [1] | Potency [2] | outcome [3] | outcome [4] | outcome [5] | outcome [6] | Potency [8] | outcome [9] | Potency (Aromatase (Homo sapiens)) | Potency [10] | Potency [11] | Potency [12] | outcome [13] | outcome [15] | outcome [19]

O=C(OCC(COC(=O)c1cccnc1)(COC(=O)c1cccnc1)COC(=O)c1cccnc1)c1cccnc1
inactive: Potency [1] | Potency [2] | outcome [3] | outcome [4] | outcome [5] | outcome [6] | Potency [7] | Potency [8] | outcome [9] | Potency (Aromatase (Homo sapiens)) | Potency [10] | Potency [11] | Potency [12] | outcome [13] | Potency [14] | outcome [15] | outcome [17] | outcome [19] | outcome [18]

CCC(CC)CO
inactive: Potency [1] | Potency [2] | outcome [3] | outcome [4] | outcome [5] | outcome [6] | Potency [7] | Potency [8] | outcome [9] | Potency (Aromatase (Homo sapiens)) | Potency [10] | Potency [11] | Potency [12] | Potency [14] | Potency [16] | outcome [17] | outcome [19]

O=S(O)(O)=S
inactive: activity change, negative = cytotoxic [1] 0% [at 8.44 µM] | activity, negative = inhibition [2] -1.88% [at 8.44 µM] | activation [3] -0.901% [at 8.08 µM] | activity, negative = inhibition [4] 6.18% [at 6.71 µM] | activity, negative = cytotoxicity [5] -12.1% [at 6.72 µM] | activation [6] -2.02% [at 6.71 µM] | activation [7] 6.37% [at 8.47 µM] | activity change, negative = inhibition [8] -6.18% [at 8.47 µM] | activity change, negative = cytotoxicity [9] -1.7% [at 8.47 µM] | activity, negative = inhibition (Aromatase (Homo sapiens)) 5.06% [at 8.47 µM] | activity change, negative = cytotoxicity [10] 0.159% [at 8.47 µM] | activation [11] -4.49% [at 8.47 µM] | viability change, negative = cytotoxic [12] -5.98% [at 8.47 µM] | activation [13] 0.645% [at 7.08 µM] | ratio activity, negative = inhibition [14] 10.9% [at 5.95 µM] | activity change, negative = cytotoxicity [15] -0.949% [at 5.95 µM] | activation [16] -7.19% [at 8.36 µM] | activity change, negative = cytotoxicity [19] 5.21% [at 5.95 µM] | activation [18] -0.665% [at 5.95 µM]

CCCCCCCCC(=O)Cl
inactive: Potency [1] | Potency [2] | outcome [3] | outcome [4] | outcome [5] | outcome [6] | Potency [7] | Potency [8] | outcome [9] | Potency (Aromatase (Homo sapiens)) | Potency [10] | Potency [11] | Potency [12] | outcome [13] | outcome [15] | outcome [19] | outcome [18]

O=C1c2ccccc2C(=O)c2cc(S(=O)(=O)O)ccc21
inactive: Potency [1] | Potency [2] | outcome [3] | outcome [4] | outcome [5] | outcome [6] | Potency [7] | Potency [8] | outcome [9] | Potency (Aromatase (Homo sapiens)) | Potency [10] | Potency [11] | outcome [13] | Potency [14] | outcome [15] | outcome [17] | outcome [19]

O=C(CS(=O)Cc1ccco1)NC/C=C\COc1cc(CN2CCCCC2)ccn1 (stereo not drawn)
inactive: Potency [1] | Potency [2] | outcome [3] | outcome [4] | outcome [5] | outcome [6] | Potency [7] | Potency [8] | outcome [9] | Potency (Aromatase (Homo sapiens)) | Potency [10] | Potency [11] | Potency [12] | outcome [13] | Potency [14] | outcome [15] | Potency [16] | outcome [17] | outcome [19] | outcome [18]

O=C1O[C@@H]2[C@@H](O)[C@H](O)O[C@@H]2[C@H]1O
inactive: Potency [1] | Potency [2] | outcome [3] | outcome [4] | outcome [5] | outcome [6] | Potency [7] | Potency [8] | outcome [9] | Potency (Aromatase (Homo sapiens)) | Potency [10] | Potency [11] | Potency [12] | outcome [13] | Potency [14] | outcome [15] | Potency [16] | outcome [17] | outcome [18]

CN(C)CCOCCO
inactive: Potency [1] | Potency [2] | outcome [3] | outcome [4] | outcome [5] | outcome [6] | Potency [7] | Potency [8] | outcome [9] | Potency (Aromatase (Homo sapiens)) | Potency [10] | Potency [11] | Potency [12] | outcome [13] | Potency [14] | outcome [15] | Potency [16] | outcome [17] | outcome [18]

O=C1c2ccccc2C(=O)C1c1ccccc1
inactive: Potency [1] | Potency [2] | outcome [3] | outcome [4] | outcome [5] | outcome [6] | Potency [7] | Potency [8] | outcome [9] | Potency (Aromatase (Homo sapiens)) | Potency [10] | Potency [11] | Potency [12] | outcome [13] | Potency [14] | Potency [16] | outcome [17] | outcome [19]

CCCCC(CC)COCCO (stereo not drawn)
inactive: Potency [1] | Potency [2] | outcome [3] | outcome [4] | outcome [5] | outcome [6] | Potency [7] | Potency [8] | outcome [9] | Potency (Aromatase (Homo sapiens)) | Potency [10] | Potency [11] | Potency [12] | outcome [13] | Potency [14] | outcome [15] | outcome [17] | outcome [19] | outcome [18]

CCCCCCCCCC(C)=O
inactive: Potency [1] | Potency [2] | outcome [3] | outcome [4] | outcome [5] | outcome [6] | Potency [7] | Potency [8] | outcome [9] | Potency (Aromatase (Homo sapiens)) | Potency [10] | Potency [11] | Potency [12] | Potency [14] | outcome [15] | Potency [16] | outcome [17] | outcome [18]
